Most compounds without a hit are left out; they make up all but 9.3% or so of the library.
NADH coupling: blocks coupling enzymes of NAD/NADH assays | 65,000 tested, 0.02% active | coupled PK/LDH NADH assays, four targets | AID 774 | IC50, µM (highest dose often 10 µM), without a hit: at the highest dose inhibition;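 active means single-dose screening hits from any of four coupled enzyme assays that gave an IC50 when retested across doses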;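 further: the DPM-DC format reads NADH fluorescence rather than 340 nm absorbance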
Autofluor 339: intrinsic fluorescence of library compounds, ex339/em460 – biochemical, MLSMR library, data from DPM-DC assay, artefact control, profiling panel | compound autofluorescence, ex339/em460 nm, NADH buffer; hits give high values; 1 = no-compound wells, NADH background | fluorescence fold increase at 10 µM | 65,000 tested, 5.5% active;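 active means at 10 µM, mean starting fluorescence two-fold or more over control wells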;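 further: signal is the first read of a kinetic run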
mHtt clearance: mutant huntingtin protein clearance; HeLa Exon1htt(103Q)mCFP, aggregate imaging; zero = plate's median compound well; inhibition, % at 1.5 µM; 47,000 tested, 0.42% active; AID 853;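 active means inhibition of aggregate fluorescence above about 70%, also judged a hit by eye on the cell image, limit read from the data, passing the limit was not always enough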;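 further: cells exposed to compound for three days before fixation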
M1 antagonist: antagonists of rat M1 muscarinic receptor | CHO-M1 cells, Fluo-4 calcium, ACh EC80 antagonist mode; hits give low values | B-score at 10 µM | 64,000 tested, 3.4% active | AID 628;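 active means calcium fluorescence response, raw or row-and-column corrected B-score, differing from the plate sample mean either way at a set confidence level, mostly lower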
Target sequence (P08482 whole entry, looked up): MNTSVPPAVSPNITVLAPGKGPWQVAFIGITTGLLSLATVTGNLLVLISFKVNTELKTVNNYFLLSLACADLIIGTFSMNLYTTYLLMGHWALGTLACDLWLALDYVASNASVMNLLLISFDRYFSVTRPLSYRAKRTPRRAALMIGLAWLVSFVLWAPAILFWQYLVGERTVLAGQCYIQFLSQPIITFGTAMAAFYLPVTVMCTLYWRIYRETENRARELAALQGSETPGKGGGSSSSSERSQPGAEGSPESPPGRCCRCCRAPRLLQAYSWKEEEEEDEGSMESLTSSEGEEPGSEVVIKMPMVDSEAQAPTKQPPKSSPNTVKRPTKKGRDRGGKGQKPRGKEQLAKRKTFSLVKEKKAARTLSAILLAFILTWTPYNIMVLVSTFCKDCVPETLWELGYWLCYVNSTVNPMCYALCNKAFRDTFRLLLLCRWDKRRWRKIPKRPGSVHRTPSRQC
M1 ag: activates the M1 muscarinic receptor. CHO-M1 cells, Fluo-4 calcium fluorescence, agonist mode; hits give high values. B-score at 10 µM. 64,000 tested, 3% active. AID 626;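 active means fluorescence rise, raw or as B-score row- and column-corrected plate score, outside the 99.7% band of its plate's samples, either direction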
Abs 340nm: compound absorbs light at 340 nm; compound absorbance at 340 nm, fold over control; fold change at 10 µM; 65,000 tested, under 10 active; AID 708;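 active means at 10 µM dose, initial 340 nm absorbance at least 2 fold that of control wells; inactive means change under 2 fold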;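 further: initial absorbance extrapolated from kinetic A340 decline of NADH oxidation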
* = called active by the depositor.

What do the screens show for `CCN(CC)c1ccc2c(c1)oc(=O)c1c(Cl)cc(=O)oc12`?
NADH coupling: 9%; Autofluor 339: 1.7; mHtt clearance: -6; M1 antagonist: -0.1; M1 ag: 45*; Abs 340nm: 1.1

How did CCCOc1ccc2c(C)c(CC(=O)OC)c(=O)oc2c1 do in these assays?
NADH coupling: 8%; Autofluor 339: 3.7*; mHtt clearance: inconclusive; M1 antagonist: -0.28; M1 ag: 0.83; Abs 340nm: 1.1

What do the screens show for `CCCn1nc(Oc2nc(SC)nc(N(C)C)n2)ccc1=O`?
NADH coupling: 1%; Autofluor 339: 1.1; mHtt clearance: -13; M1 antagonist: 2*; M1 ag: -0.84; Abs 340nm: 1

Results for CNC(=O)c1cc2c(=O)n3cc(C)ccc3nc2n(Cc2ccco2)c1=N ?
NADH coupling: 4%; Autofluor 339: 2*; M1 antagonist: -0.16; M1 ag: -1.9; Abs 340nm: 1

What do the screens show for `Cc1c2c(nc3c(C(=O)NC4CCCCC4C)cnn13)CCCC2` (configuration not stated)?
NADH coupling: 16%; Autofluor 339: 4.4*; mHtt clearance: 1; M1 antagonist: 0.27; M1 ag: 0.18; Abs 340nm: 1

How did CCOC(=O)Nc1oc2ccccc2c(=O)c1CN1CCOCC1 do in these assays?
NADH coupling: 8%; Autofluor 339: 2.2*; mHtt clearance: 32; M1 antagonist: -0.98; M1 ag: 0.039; Abs 340nm: 1

What do the screens show for `CCN(Cc1ccccc1)S(=O)(=O)c1ccc(C(=O)Nc2nnc(-c3ccccc3OC)o2)cc1`?
NADH coupling: 8%; Autofluor 339: 3.8*; mHtt clearance: 0; M1 antagonist: -0.051; M1 ag: -0.11; Abs 340nm: 1.1

How did COc1ccc(-c2nnc(SCC(=O)Nc3ccccc3)n2C)cc1 do in these assays?
NADH coupling: 4%; Autofluor 339: 1.1; M1 antagonist: -0.58; M1 ag: 0.18; Abs 340nm: 0.99

How did CN(C)CCCN1C(=O)C(O)=C(C(=O)c2cccs2)C1c1ccccn1 (configuration not stated) do in these assays?
NADH coupling: 3%; Autofluor 339: 1.1; M1 antagonist: 0.25; M1 ag: 0.12; Abs 340nm: 1

How did CCOC(=O)c1ccccc1NC(=O)CSc1nnc(Cc2cccn2C)n1-c1ccc(C)cc1 do in these assays?
NADH coupling: 4%; Autofluor 339: 2*; mHtt clearance: 3; M1 antagonist: 0.9; M1 ag: 0.6; Abs 340nm: 1

What do the screens show for `CC(C)CCn1c(NCCc2ccccc2)nc2c1c(=O)n(C)c(=O)n2C`?
NADH coupling: 3%; Autofluor 339: 1; M1 antagonist: -0.79; M1 ag: 0.54; Abs 340nm: 0.98

How did CC(=O)Nc1ccc(Cc2ccncc2)cc1 do in these assays?
NADH coupling: 2%; Autofluor 339: 1; mHtt clearance: 31; M1 antagonist: -0.015; M1 ag: -0.44; Abs 340nm: 0.98

How did CSc1ncccc1C(=O)OCC(=O)NC1CCS(=O)(=O)C1 (configuration not stated) do in these assays?
NADH coupling: 6%; Autofluor 339: 1.1; mHtt clearance: 17; M1 antagonist: 0.08; M1 ag: 1.3; Abs 340nm: 1

What do the screens show for `Cc1ccc(O)c(/C=N/NC(=O)C2=NNC(c3ccccc3)(c3ccccc3)C2)c1`?
mHtt clearance: 71*

What do the screens show for `CCCNc1ncccc1C(N)=O`?
NADH coupling: 6%; Autofluor 339: 3.4*; M1 antagonist: 0.32; M1 ag: 0.36; Abs 340nm: 1

Results for COc1cc(OC)cc(C(=O)N2CCC(n3c(C)nc4cc(F)ccc43)CC2)c1 ?
NADH coupling: 4%; Autofluor 339: 1.1; mHtt clearance: 35; M1 antagonist: -0.54; M1 ag: 0.4; Abs 340nm: 1

How did COCCNC(=O)C(c1ccc(C)o1)N(C(=O)c1snc(C(N)=O)c1N)c1ccc(C)c(C)c1 (configuration not stated) do in these assays?
NADH coupling: 7%; Autofluor 339: 1.6; mHtt clearance: 7; M1 antagonist: 0.35; M1 ag: -0.52; Abs 340nm: 1

Results for CCCCOc1ccc(C(=O)C(CN2CCOCC2)c2ccccc2)cc1 (configuration not stated) ?
mHtt clearance: -13

What do the screens show for `Cc1cccc(S(=O)(=O)c2c(N)n(/N=C/c3cccnc3)c3nc4ccccc4nc23)c1`?
NADH coupling: 12%; Autofluor 339: 3.7*; mHtt clearance: 17; M1 antagonist: 0.01; M1 ag: -1.2; Abs 340nm: 1.1

Source: PubChem
